The campaign covered roughly 360,000 compounds. About 17,000 (4.7%) were called active. About 5% were inconclusive and are not listed. The list comes from a sample in which actives are over-represented; it also holds similar structures and randomly drawn compounds. Unmarked numbers belong to inactive results. Rule as the data show it: active = activity change below about -50%; inconclusive = mostly about -30% to -49%; inactive = weaker than that.
% is scaled to controls: 0 for no effect and ±100 for the full control effect.

The assay is described as follows: qHTS for Inhibitors of Inflammasome Signaling: IL-1-beta AlphaLISA Primary Screen. The following applies: THP-1 LPS/ATP IL-1B secretion, 16 h; at 57.5 µM, hits give low values. The gist of the method: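 THP-1 cells pretreated 1 hr with compounds (up to 57.5 uM final), then stimulated with LPS (250 ng/mL final) plus ATP (1.25 mM final); secreted IL-1B measured by AlphaLISA after 16 hr, decreased signal indicating inhibition.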
A general note: qHTS replaces the single test concentration by a dilution series.
In the case of `CCOC(=O)Nc1ccc2c(c1)N(C(=O)CCN1CCN(CCO)CC1)c1ccccc1CC2`, the activity change was -7.2%. Regarding `CCC/C(C)=N\Nc1nc2c(c(=O)n(C)c(=O)n2C)n1C`, the activity change was 6.47%. For `N#Cc1ccc(-c2nc3c(Cl)cc(C(F)(F)F)cn3c2Cc2ccccc2C(F)(F)F)cc1` the value was 23.1%; for `Cc1ccc(CC2(C)C(=O)Nc3ccc(OC(F)(F)F)cc32)cc1` (stereo unspecified), -8.4%. As for `O=C(COC(=O)c1cnc(Cl)c(Cl)c1)NCc1ccco1`, the activity change is 10%.

For `O=C(NCCN1CCOCC1)C1CCN(S(=O)(=O)c2ccccc2)CC1`, the activity change was 0.358%. For `C=CCc1cc(S(=O)(=O)c2ccc(O)c(CC=C)c2)ccc1O`, the activity change is 8.87%.

Turning to `O=C(CCc1ccccc1)Nc1ccc(NC(=O)C2CCCCC2)nc1`, the activity change is -9.78%.

`CCN(CC)CCCN1C(=O)C(=O)/C(=C(/O)c2c(C)nc3ccccn23)C1c1ccc(C)o1` (stereo unspecified): the activity change was -3.42%.

In the case of `C/C(=N/NC(=O)CC(=O)N/N=C(\C)c1ccc([N+](=O)[O-])cc1)c1ccc([N+](=O)[O-])cc1`, the activity change is 26.9%. Regarding `CCCCC(=O)N(C)c1c(CC)nc2c(OCc3ccc(Cl)cc3Cl)cccn12`, the activity change is -54% (active).

For `Cc1cc([N+](=O)[O-])ccc1NC1CCCC1`, the activity change is -6.41%. Turning to `O=C(NCC1CCCCC1)NCC1CCCCC1`, the activity change is 5.16%. In the case of `O=C(NCc1ccccc1)c1onc(CSc2ccncc2)c1C(=O)NCc1ccccc1`, the activity change was 39.9%. Consider `CN(Cc1ccccc1F)c1cc2c(c3c1ccn3C)C1CCC2O1` (stereo unspecified), for which the activity change is 38.3%. For `CCOC(=O)[C@]12CCCC=C1N(CCC1=CCCCC1)C(=O)[C@H](CC(=O)N1CCSCC1)C2` the value was 15.1%; for `O=C(COC(=O)Cn1cnc2ccccc2c1=O)NCC12CC3CC(CC(C3)C1)C2`, -52.9% (active). `CCOC(=O)C1=C(N)N(c2ccc(C)cc2)C2=C(C(=O)CCC2)C1c1cccs1` (stereo unspecified): the activity change is -55.3% (active). On to `COc1cc(/C=N/N2CCN(c3ccccc3)CC2)ccc1OC(C)=O`, for which the activity change is -4.61%. Take `CC[C@]1(c2ccccc2OC)C(=O)N(C(=O)OC)N1C(=O)OC`: the activity change was -76.7% (active). As to `C=CCOc1ccc(/C=N/NC(=O)C(C)Sc2ccccn2)cc1OCC` (stereo unspecified), the activity change was -1.69%. With `CCN1CCC(O)(/C=C/c2ccc(C)cc2)C(C(=O)/C=C/c2ccc(C)cc2)C1` (stereo unspecified), the activity change was -1.25%. For the compound `CC1CN(Cc2ccccc2)C(=S)NC1=O` (stereo unspecified), the activity change was 5.57%. On to `Cc1ccc(S(=O)(=O)N(C)C)cc1NC(=O)c1n[nH]c(=O)c2ccccc12`, for which the activity change is -9.1%. Consider `CC1(C(=O)NS(=O)(=O)Cc2cccc(Cl)c2)CCN1C(=O)Cc1ccc(Cl)cc1Cl` (stereo unspecified), for which the activity change was -21.1%. As for `O=Nc1c(O)cc(O)c2ccccc12`, the activity change was -2.52%. As to `CN(C)CCCn1c(N)c(C#N)c2nc(C#N)c(C#N)nc21`, the activity change was -105% (active). On to `Cn1c(=O)c2c(ncn2CCc2ccccc2)n(C)c1=O`, for which the activity change is 26.6%.

On to `CS(=O)(=O)c1sc(C(=O)NC(=S)Nc2ccc(OC(F)(F)F)cc2)c2c1C=CCC2`, for which the activity change is 21.9%.

Turning to `Cc1ccccc1S(=O)(=O)NC(=O)C1(C)CCN1C(=O)Cc1ccc(Cl)cc1Cl` (stereo unspecified), the activity change was -18.4%.

With `COc1ccccc1-c1sc2ccccc2c1-c1ccc(Br)nc1`, the activity change is 26.6%. Regarding `O=C1C(Sc2cccc(F)c2)=C[C@@]2(O)CC[C@@H](O)[C@]1(Sc1cccc(F)c1)[C@H]2O`, the activity change is 8.29%. With `CCOc1ccccc1/C=N/Nc1nc2ccccc2o1`, the activity change is 0%. In the case of `CN(CC(=O)NCc1ccncc1)S(=O)(=O)c1ccc(Br)cc1`, the activity change was 11.2%. `Cc1ccc(NC(=O)c2cnc(SCC(=O)NCC3CCCO3)n(C)c2=O)cc1` (stereo unspecified): the activity change is -103% (active). On to `C[C@H]1CN([C@@H](C)CO)C(=O)CCCn2nncc2CO[C@@H]1CN(C)Cc1ccc(Oc2ccccc2)cc1`, for which the activity change was 8.16%. In the case of `CCCCCOc1ccc(CSC2=NCCN2)cc1[N+](=O)[O-]`, the activity change is -93.2% (active). Turning to `COCCN(C(=O)C(C)C)c1nnc(-c2ccc(C(C)(C)C)cc2)s1`, the activity change is -83.8% (active). For `Cc1cc2nc(-c3ccc(F)cc3)c(Cc3ccsc3)n2c(C)c1Br` the value was 14%; for `COCc1c(N)c(C)nc(Cl)c1C#N`, 0%; for `CCCN1CCN(CCCNC(=O)CN2C(=O)COc3ccccc32)CC1`, 5.04%. In the case of `O=C1c2ccccc2-c2ncnc3c(N4CCOCC4)cc(N4CCOCC4)c1c23`, the activity change was -66.7% (active).

`O=C(NCc1ccccn1)[C@@H]1CCCN1C(=O)[C@@H]1CCCN1C(=O)c1ccccc1`: the activity change was 0%. For `C[C@H](CO)N1C[C@H](C)[C@@H](CN(C)Cc2ccc3c(c2)OCO3)OCc2cnnn2CCCC1=O` the value was 19.4%; for `COc1cc(/C=C(/NC(=O)c2ccc(Cl)cc2Cl)C(=O)O)cc(OC)c1OC`, 2.22%; for `Cc1nccn1-c1ccc(NC(=O)[C@H]2O[C@@H](n3cnc4c(N)ncnc43)[C@H](O)[C@@H]2O)cc1`, -25.6%. As to `Cc1ccc(Nc2nc(C)cc(C)c2C(N)=O)cc1`, the activity change is 19.4%. On to `O=S(=O)(NCC1CCCO1)c1cnc(Cl)c(Cl)c1` (stereo unspecified), for which the activity change is -65.5% (active). `COCCCNC(=O)c1ccc(-c2c(C)noc2C)c2ccoc12`: the activity change was 46.4%.

For `CC(C)(C)c1nc2ccccc2c(=O)n1N1C(=O)c2ccccc2C1=O`, the activity change was -1.36%. For the compound `COc1ccccc1-n1c(C)nc2cc(C(=O)NCc3ccc4c(c3)OCO4)ccc21`, the activity change was -65.9% (active). On to `O=C(CSc1cccc2cccnc12)N/N=C/c1cccnc1`, for which the activity change was -96.5% (active).

As for `COc1ccc(C(=O)N2CCCN(C)CC2)c(OC)c1`, the activity change is 33.4%. As for `COc1ccc(-n2c(C)cc(C(=O)CN3C(=O)NC4(CCc5ccccc54)C3=O)c2C)cc1` (stereo unspecified), the activity change is -85.6% (active). Regarding `CC1(C(=O)NS(=O)(=O)c2cccc(OC(F)F)c2)CCN1C(=O)C1CC1` (stereo unspecified), the activity change is 0%. For `COc1ccc(-c2csc3ncnc(N4CCN(S(=O)(=O)c5cccc(F)c5)CC4)c23)cc1`, the activity change was -1.57%. For the compound `COc1ccc2oc(=O)c(C(=O)N3CCCc4ccccc43)cc2c1`, the activity change is -74% (active). Under `COc1ccc(C(C)(O)c2nc(-c3ccc(C)c(C)c3)cs2)cc1` (stereo unspecified) stands 22%. Under `COc1ccc(C(C)(NC(C)=O)c2nc(-c3ccc(S(C)(=O)=O)cc3)cs2)cc1` (stereo unspecified) stands -7.6%.

On to `CCCCNC(=O)C[C@@H]1C[C@@]2(C(=O)OCC)CCC=C2N(Cc2ccco2)C1=O`, for which the activity change was 14.5%. Turning to `Cc1ccc([C@H]2N[C@]3(CCCN(Cc4ccccc4)C3=O)[C@H]3C(=O)N(Cc4ccccc4)C(=O)[C@@H]23)cc1`, the activity change was 19.2%.

As for `Cc1cccc(N2CCN(C(=O)c3cccc(N4C(=O)C5C6C=CC(C6)C5C4=O)c3)CC2)c1C` (stereo unspecified), the activity change was -52.9% (active). Turning to `COc1ccc(OC)c(C(=O)c2ccc(C(=O)N3CCN(Cc4csc(C)n4)CC3)cc2)c1`, the activity change was 27.4%. With `CCC1C=C(c2ccccc2)C=CN=C1N(CC)CC` (stereo unspecified), the activity change was -9.78%.

In the case of `COc1ccc(C(=O)C2CCCN(Cc3ccc4nonc4c3)C2)c(C)c1` (stereo unspecified), the activity change was -3.49%.

For `CCN(CC)CCNC(=O)c1sc2ncn(CC(=O)Nc3ccc(C)c(Cl)c3)c(=O)c2c1C`, the activity change was -75.6% (active). `O=C(NCc1nnc(SCC(=O)N2CCC(Cc3ccccc3)CC2)o1)c1ccco1`: the activity change was -92.1% (active). As for `CC1CCCCC12NC(=O)N(CC(=O)Nc1ccc(S(=O)(=O)Nc3ncccn3)cc1)C2=O` (stereo unspecified), the activity change is -5.14%. Under `CCOC(=O)Cc1csc(NC(NC(=O)OCC)(C(F)(F)F)C(F)(F)F)n1` stands 2.86%; under `CN(C)C(=O)CCc1ccc2c3c([nH]c2c1)[C@]1(CCc2ccccc2)[C@@H](C(=O)N2CCCCC2)C[C@H](CC(=O)NCCC2=CCCCC2)C(=O)N1CC3`, -14.8%; under `COc1ccc2sc(N(CCCN(C)C)C(=O)c3ccc(S(=O)(=O)N(C)C4CCCCC4)cc3)nc2c1`, -72.4% (active). Regarding `Cc1ccc(N(C(=O)Cc2cccs2)C(C(=O)NCC2CCCO2)c2ccncc2)cc1` (stereo unspecified), the activity change was -6.16%. For `CCOC(=O)C1=C(c2ccc(OC)cc2)C(=O)c2ccccc2C1=O`, the activity change was -99% (active).

As to `c1cnc(NC2C3CC4CC(C3)CC2C4)nc1` (stereo unspecified), the activity change is 16.6%.

For the compound `CCCCOC(=O)CCCc1ccc([N+](=O)[O-])cc1[N+](=O)[O-]`, the activity change is 17.5%. As to `CCC1(CC)Cc2ccccc2-c2nc(CCl)[nH]c(=O)c21`, the activity change was 38.6%.

With `CCOC(=O)c1ccc(NC(=O)c2nc[nH]c2C(=O)NCc2ccccc2)cc1`, the activity change was 7.09%. For the compound `NC(=O)c1ccc(NC(=O)COC(=O)c2c3c(nc4ccccc24)/C(=C\c2ccc4c(c2)OCO4)CCC3)cc1`, the activity change was -3.47%.

With `COc1ccc(Nc2nc(NCc3ccco3)nc(N/N=C/c3ccccc3Cl)n2)cc1`, the activity change is -12.1%.

As for `COc1ccc(-c2cc(C(F)(F)F)nc(SCCC(=O)NCc3ccco3)n2)cc1`, the activity change is -20.3%.

Take `CC1(Cc2ccccc2C#N)C(=O)Nc2ccc(-c3ccc4[nH]ccc4c3)cc21` (stereo unspecified): the activity change was 90.5%. In the case of `C[n+]1cccc(C(=O)O)c1`, the activity change is -10.8%. Regarding `CC(=O)OCC1(O)CC23CCC4c5ccoc5CCC4(C)C2CCC1C3` (stereo unspecified), the activity change is -29.5%. Take `COC(=O)C1NN=C(C(=O)c2ccc(Br)cc2)C1c1cccc(Br)c1` (stereo unspecified): the activity change was 19.6%.

On to `CONC(=O)c1cc(OCC(F)(F)F)ccc1OCC(F)(F)F`, for which the activity change is -0.808%. With `CC1CCN(C(=S)c2cccc(O)c2)CC1`, the activity change was 10.7%. Turning to `O=C(NCc1cccnc1)c1cc(C2CCCN(C(=O)C3CCCCC3)C2)on1` (stereo unspecified), the activity change is -24.1%. As for `N#Cc1c(-c2cccs2)nc(SCC(=O)c2ccc(Br)cc2)[nH]c1=O`, the activity change was 13.2%. As for `C=CCCC(=O)N1C[C@H]2CON(C)[C@H]2C[C@H]1c1cccc(Nc2ccccc2)c1`, the activity change was -2.63%.

Consider `Nc1cccc(-c2cc(-c3ccccc3)nc(-c3cccc(N)c3)n2)c1`, for which the activity change is -9.31%. As to `CCc1nc2c(OCC(=O)C(C)(C)C)cccn2c1N(C)C(=O)c1ccccc1F`, the activity change is 32.1%. With `O=C(Nc1cc(Br)ccc1F)c1nc[nH]c1C(=O)NCc1ccccc1`, the activity change is -4.71%.

Turning to `O=C(CCc1nc2ccccc2c(=O)[nH]1)OCC(=O)c1cccc(Cl)c1`, the activity change is 0%. Turning to `Cc1[nH]c2ccccc2c1C(=O)COC(=O)c1c(-c2ccccc2)noc1C`, the activity change is -59.9% (active).

Take `CCCc1cc(=O)n2[nH]c(SCc3ccccc3)nc2n1`: the activity change was 12.3%. For the compound `CC(C)CC[n+]1ccn(C2=C([O-])c3ccccc3C(=O)/C2=N\S(=O)(=O)c2ccccc2)c1`, the activity change is -50.7% (active).

For the origin of these results see PubChem BioAssay AID743279 (National Center for Advancing Translational Sciences (NCATS), 2014).
